Experiment [1] can be described thus: qHTS assay to identify small molecule antagonists of the androgen receptor (AR) signaling pathway using the MDA cell line in the presence of 0.5 nM R1881 - cell viability counter screen (AID 1259242). Further: on the % scale 0 is the no-effect control and ±100 the full control effect; nearly all actives have a fitted effect of over 45% in size. Summed up: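 Live-cell protease fluorescence, CellTiter-Fluor, 30 min at 37C. Cells: MDA-kb2, 3,000/well, preincubated 5 hr. Compounds plus 0.5 nM R1881 final, 16 hr, 37C, 0% CO2.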

Experiment [2] addresses Estrogen receptor (Homo sapiens) (UniProt P03372). Kind of experiment: qHTS assay to identify small molecule antagonists of the estrogen receptor alpha (ER-alpha) signaling pathway using the BG1 cell line in the presence of 0.1 nM 17-beta-estradiol (AID 1259244). Further: on the % scale 0 is the no-effect control and ±100 the full control effect; nearly all actives have a fitted effect of over 50% in size. Summed up: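 Luminescence after ONE-Glo (30 min, room temperature) measured ERE-luciferase activity in VM7Luc4E2 cells treated 22 h with compound and 0.1 nM final 17beta-estradiol as stimulator.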
For orientation: qHTS replaces the single test concentration by a dilution series.

Experiment [3] can be described thus: qHTS assay to identify small molecule HDAC inhibitors (AID 1259364).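 Further: wild-type HCT-116 cells with endogenous class I/II HDAC activity; top concentration of the series differs between compounds; on the % scale 0 is the no-effect control and ±100 the full control effect; nearly all actives have a fitted effect of over 45% in size.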 The method, boiled down:
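HCT-116 (wild type), 1,500 cells/well, overnight; compound 2 hr 37C 5% CO2; HDAC-Glo I/II reagent 30 min RT; luminescence readout.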

A short description of experiment [4]: qHTS assay to identify small molecule HDAC inhibitors - cell viability counter screen (AID 1259365). Further: series mostly up to about 92 µM; on the % scale 0 is the no-effect control and ±100 the full control effect; nearly all actives have a fitted effect of over 50% in size. The method, boiled down: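 Wild-type HCT-116 cells were seeded at 1,500 per well, incubated overnight at 37 C, then exposed to compounds in DMSO for 2hr. Viability was read by CellTiter-Glo luminescence after 30min at room temperature.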
Experiment [5] in a line: qHTS assay to identify small molecule agonists of the sonic hedgehog signaling (Shh) pathway - cell viability counter screen (AID 1259366). Further: on the % scale 0 is the no-effect control and ±100 the full control effect; nearly all actives have a fitted effect of over 50% in size. The method, boiled down:
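NIH/3T3-derived 3T3 Gli1-Luc cells (stable Gli1-responsive firefly luciferase reporter) were seeded, rested 4 hr at 37 C/5% CO2, then exposed to compounds in DMSO for 24 hr; viability was read by CellTiter-Fluor fluorescence in the same wells.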

Experiment [6] is described as follows: qHTS assay to identify small molecule antagonists of the sonic hedgehog signaling (Shh) pathway - cell viability counter screen (AID 1259367). Further: on the % scale 0 is the no-effect control and ±100 the full control effect; nearly all actives have a fitted effect of over 55% in size. The method, boiled down: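 Viability was read by CellTiter-Fluor fluorescence in the same wells, reagent added 23 hr into compound treatment and incubated 1 hr at 37C. The 3T3 Gli1-Luc reporter cells (2,000/well) received conditioned medium after compound and ran 24 hr.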

Experiment [7] in a line: qHTS assay to identify small molecule agonists of the sonic hedgehog signaling (Shh) pathway (AID 1259368; calls by dose curve; further: series mostly up to about 92 µM; on the % scale 0 is the no-effect control and ±100 the full control effect; nearly all actives have a fitted effect of over 15% in size). Summed up:
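Read-out: firefly luciferase luminescence from a Gli1 response element reporter stably integrated in NIH/3T3-derived 3T3Gli1-Luc cells, measured 30 min at room temperature after reagent addition. Compound exposure lasted 24 hr at 37 C, 5% CO2.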

A short description of experiment [8]: qHTS assay to identify small molecule antagonists of the sonic hedgehog signaling (Shh) pathway (AID 1259369; calls by dose curve; further: nearly all actives have a fitted effect of over 45% in size; further: potency means the concentration at half of the fitted maximal effect; on activity change, negative = inhibition: on the % scale 0 is the no-effect control and ±100 the full control effect). Summed up:
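Luminescence readout: firefly Luc under Gli1 response element in 3T3Gli1-Luc cells (NIH/3T3 clone). Antagonist mode, stimulation by conditioned medium; compound exposure 24hr at 37 C, 5% CO2.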

Experiment [9] concerns the target Estrogen receptor beta (Homo sapiens) (UniProt Q92731). Kind of experiment: qHTS assay to identify small molecule agonists of the estrogen receptor beta (ER-beta) signaling pathway (AID 1259377; active means well fitted activation curve with a large enough effect in the signal ratio in the repeat runs, not every such curve was filed as active; the % refers to the signal ratio; further: on the % scale 0 is the no-effect control and ±100 the full control effect). The method, boiled down:
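ER-beta-UAS-bla HEK293T (GripTite) cells carrying a UAS-driven beta-lactamase reporter, in medium with 2% charcoal-stripped FBS, were exposed to compounds for 16 hr at 37C; LiveBLAzer B/G FRET substrate was then added and fluorescence read after 2 hours at room temperature.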

Experiment [10] can be described thus: qHTS assay to identify small molecule agonists of the androgen receptor (AR) signaling pathway in the presence of an antagonist - cell viability counter screen (AID 1259379).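 Further: MDA-kb2 human breast cancer cells carrying an MMTV luciferase reporter; series mostly up to about 92 µM; on the % scale 0 is the no-effect control and ±100 the full control effect; nearly all actives have a fitted effect of over 25% in size.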 The method, boiled down: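 Viability counter screen: CellTiter-Fluor fluorescence, measured in the same wells as the luciferase read-out. MDA-kb2 cells, 3,000/well, with nilutamide at 3.0uM final and compounds at 15 concentrations, 16 hr at 37C, 0% CO2.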

A short description of experiment [11]: qHTS assay to identify small molecule agonists of the estrogen receptor beta (ER-beta) signaling pathway - cell viability counter screen (AID 1259380). Further: nearly all actives have a fitted effect of over 30% in size. Further: potency means the concentration at half of the fitted maximal effect. Summed up:
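Luminescence read-out (CellTiter-Glo, 30 min, room temp) taken in the same wells as the beta-lactamase reporter assay; ER-beta-UAS-bla HEK293T cells exposed to DMSO-dissolved compounds for 16 hr at 37C in 2% charcoal-stripped FBS medium.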

The target in experiment [12] is Androgen receptor (Homo sapiens) (UniProt P10275). Kind of experiment: qHTS assay to identify small molecule agonists of the androgen receptor (AR) signaling pathway in the presence of an antagonist (AID 1259381; calls by dose curve; further: potency means the concentration at half of the fitted maximal effect; nearly all actives have a fitted effect of over 15% in size). The method, boiled down:
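Luciferase read-out (ONE-Glo, 30min room temperature) in MDA-kb2 MMTV-reporter cells; agonist mode run in presence of AR antagonist nilutamide, 3.0uM final. Compounds tested as 15-point series, 16hr exposure at 37C, 0% CO2.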

For experiment [13], the target named is Estrogen receptor (Homo sapiens) (UniProt P03372). Kind of experiment: qHTS assay to identify small molecule agonists of the estrogen receptor alpha (ER-alpha) signaling pathway in the presence of an antagonist (AID 1259383; calls by dose curve; further: top concentration of the series differs between compounds; on the % scale 0 is the no-effect control and ±100 the full control effect; nearly all actives have a fitted effect of over 15% in size). Summed up: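 Luciferase luminescence (ONE-Glo, 30min at room temperature) measured in VM7Luc4E2 cells after 22hr compound exposure at 15 concentrations, with 10.0nM ICI-182,780 final present; cells express endogenous ER-alpha and carry four EREs upstream of luciferase.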
Sequence of Estrogen receptor (Homo sapiens) (P03372 whole entry, looked up): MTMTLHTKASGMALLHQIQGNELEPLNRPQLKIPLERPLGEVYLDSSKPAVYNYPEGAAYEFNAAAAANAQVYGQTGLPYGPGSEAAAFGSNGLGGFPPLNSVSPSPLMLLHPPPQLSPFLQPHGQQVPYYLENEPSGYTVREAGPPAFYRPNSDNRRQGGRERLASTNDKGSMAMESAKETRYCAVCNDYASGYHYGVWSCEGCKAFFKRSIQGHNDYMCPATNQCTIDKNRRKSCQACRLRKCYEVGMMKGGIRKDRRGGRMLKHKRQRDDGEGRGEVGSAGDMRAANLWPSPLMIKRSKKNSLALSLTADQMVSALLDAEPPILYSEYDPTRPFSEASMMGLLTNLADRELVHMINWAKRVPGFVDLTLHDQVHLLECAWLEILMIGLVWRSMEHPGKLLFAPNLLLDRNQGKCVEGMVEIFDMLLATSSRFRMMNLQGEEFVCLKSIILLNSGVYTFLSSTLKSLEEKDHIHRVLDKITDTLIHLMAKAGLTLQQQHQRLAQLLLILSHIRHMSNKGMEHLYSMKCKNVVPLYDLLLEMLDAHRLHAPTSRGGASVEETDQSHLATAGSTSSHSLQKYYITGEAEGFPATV

The target of experiment [14] is Thyrotropin receptor (Homo sapiens) (UniProt P16473). Kind of experiment: qHTS assay to identify small molecule antagonists of the thyroid stimulating hormone receptor (TSHR) signaling pathway (AID 1259385; calls by dose curve; further: nearly all actives have a fitted effect of over 20% in size; further: potency means the concentration at half of the fitted maximal effect; on activity change, negative = inhibition: on the % scale 0 is the no-effect control and ±100 the full control effect). The method, boiled down:
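Antagonist mode: compound-treated TSHR-expressing HEK293 cells were stimulated with 1.5 ng/mL TSH (final) in presence of Ro20-1724 for 30 min at RT. HTRF cAMP detection after 1 h; each compound tested at 15 concentrations, triplicate.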

A short description of experiment [15]: qHTS assay to identify small molecule agonists of the estrogen receptor alpha (ER-alpha) signaling pathway in the presence of an antagonist - cell viability counter screen (AID 1259386). Further: series mostly up to about 92 µM; on the % scale 0 is the no-effect control and ±100 the full control effect; nearly all actives have a fitted effect of over 30% in size. The method, boiled down: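 Read-out: CellTiter-Fluor fluorescence after 1hr reagent incubation, measured in the same wells as the luciferase readout. VM7Luc4E2 cells were exposed to 15 compound concentrations with 10.0nM ICI-182,780 for 22hr at 37C.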

The nature of experiment [16]: qHTS assay to identify small molecule antagonists of the estrogen receptor beta (ER-beta) signaling pathway - cell viability counter screen (AID 1259382). Further: series mostly up to about 92 µM; on the % scale 0 is the no-effect control and ±100 the full control effect; nearly all actives have a fitted effect of over 55% in size. The method, boiled down: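 Luminescent ATP read-out (CellTiter-Glo, 30 min, RT) taken in the same wells as the bla reporter assay. HEK293T ER-beta-UAS-bla cells in 2% charcoal-stripped FBS were exposed to compounds with 1nM E2 for 16 hr at 37C.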

Experiment [17] can be described thus: qHTS assay to identify small molecule agonists or antagonists of the thyroid stimulating hormone receptor (TSHR) signaling pathway - wild type cell line counter screen (AID 1259384; calls by dose curve; further: on the % scale 0 is the no-effect control and ±100 the full control effect). Summed up:
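Counter screen in untransfected Hek293: compounds (15-point titration, triplicate) plus phosphodiesterase inhibitor Ro20-1724 added after 18 h plating; 30 min RT. Intracellular cAMP via competitive d2/cryptate immunoassay, 1 h incubation.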

Molecules are shown by their SMILES. Unmarked numbers belong to inactive results. Inconclusive results are not listed. Calls of active or inactive are those of the source. Unless noted, the call rests on the fitted dose curve; in most records, active means well fitted curve in the direction sought with a large enough effect in the repeat runs; inconclusive means weak or mixed curves; inactive means no such curve, though single readings can be large; an effect the other way counts as inactive or inconclusive.

Sequence of Thyrotropin receptor (Homo sapiens) (P16473 whole entry, looked up): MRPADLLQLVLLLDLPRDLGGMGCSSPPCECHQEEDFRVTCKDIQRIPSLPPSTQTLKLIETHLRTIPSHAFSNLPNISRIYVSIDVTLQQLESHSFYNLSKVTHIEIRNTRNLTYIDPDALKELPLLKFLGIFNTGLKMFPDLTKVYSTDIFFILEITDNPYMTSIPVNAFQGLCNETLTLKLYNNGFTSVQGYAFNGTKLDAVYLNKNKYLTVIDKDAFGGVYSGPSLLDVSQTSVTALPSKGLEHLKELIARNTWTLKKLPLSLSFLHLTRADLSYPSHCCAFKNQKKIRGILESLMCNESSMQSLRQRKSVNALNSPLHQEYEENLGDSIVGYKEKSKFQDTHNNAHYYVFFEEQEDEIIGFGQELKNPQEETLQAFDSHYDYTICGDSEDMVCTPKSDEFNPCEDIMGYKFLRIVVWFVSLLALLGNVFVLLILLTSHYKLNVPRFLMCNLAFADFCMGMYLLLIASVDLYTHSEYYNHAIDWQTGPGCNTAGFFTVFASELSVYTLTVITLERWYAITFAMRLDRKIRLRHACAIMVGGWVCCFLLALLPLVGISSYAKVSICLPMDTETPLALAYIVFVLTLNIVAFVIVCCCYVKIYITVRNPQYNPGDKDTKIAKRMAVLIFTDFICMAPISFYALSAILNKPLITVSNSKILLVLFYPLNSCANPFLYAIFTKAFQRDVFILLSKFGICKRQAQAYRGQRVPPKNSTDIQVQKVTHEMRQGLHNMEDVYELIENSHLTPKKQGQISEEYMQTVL
Sequence of Androgen receptor (Homo sapiens) (P10275 whole entry, looked up): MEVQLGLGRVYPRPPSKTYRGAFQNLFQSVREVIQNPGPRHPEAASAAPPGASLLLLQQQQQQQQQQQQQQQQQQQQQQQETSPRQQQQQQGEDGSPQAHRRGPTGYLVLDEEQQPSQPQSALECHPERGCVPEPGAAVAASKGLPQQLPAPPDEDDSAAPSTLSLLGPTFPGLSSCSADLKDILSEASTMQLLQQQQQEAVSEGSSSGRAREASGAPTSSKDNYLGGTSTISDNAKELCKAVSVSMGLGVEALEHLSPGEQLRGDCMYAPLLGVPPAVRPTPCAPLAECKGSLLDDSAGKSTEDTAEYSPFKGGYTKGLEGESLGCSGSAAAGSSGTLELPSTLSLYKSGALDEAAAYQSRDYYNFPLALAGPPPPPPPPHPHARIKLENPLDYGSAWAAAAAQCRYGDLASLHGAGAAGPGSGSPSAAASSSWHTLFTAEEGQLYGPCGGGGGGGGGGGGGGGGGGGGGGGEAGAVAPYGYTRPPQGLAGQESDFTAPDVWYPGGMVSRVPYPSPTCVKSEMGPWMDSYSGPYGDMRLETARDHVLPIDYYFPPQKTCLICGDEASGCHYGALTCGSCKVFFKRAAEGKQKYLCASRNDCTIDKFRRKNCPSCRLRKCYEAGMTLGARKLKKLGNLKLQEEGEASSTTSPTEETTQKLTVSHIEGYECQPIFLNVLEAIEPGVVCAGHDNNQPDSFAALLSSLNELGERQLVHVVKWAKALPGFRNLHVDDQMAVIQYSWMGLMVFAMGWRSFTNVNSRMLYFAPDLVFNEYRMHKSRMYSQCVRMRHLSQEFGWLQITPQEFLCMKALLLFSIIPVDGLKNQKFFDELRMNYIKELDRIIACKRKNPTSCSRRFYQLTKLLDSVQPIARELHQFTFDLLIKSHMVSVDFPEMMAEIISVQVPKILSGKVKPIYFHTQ
Sequence of Estrogen receptor beta (Homo sapiens) (Q92731 whole entry, looked up): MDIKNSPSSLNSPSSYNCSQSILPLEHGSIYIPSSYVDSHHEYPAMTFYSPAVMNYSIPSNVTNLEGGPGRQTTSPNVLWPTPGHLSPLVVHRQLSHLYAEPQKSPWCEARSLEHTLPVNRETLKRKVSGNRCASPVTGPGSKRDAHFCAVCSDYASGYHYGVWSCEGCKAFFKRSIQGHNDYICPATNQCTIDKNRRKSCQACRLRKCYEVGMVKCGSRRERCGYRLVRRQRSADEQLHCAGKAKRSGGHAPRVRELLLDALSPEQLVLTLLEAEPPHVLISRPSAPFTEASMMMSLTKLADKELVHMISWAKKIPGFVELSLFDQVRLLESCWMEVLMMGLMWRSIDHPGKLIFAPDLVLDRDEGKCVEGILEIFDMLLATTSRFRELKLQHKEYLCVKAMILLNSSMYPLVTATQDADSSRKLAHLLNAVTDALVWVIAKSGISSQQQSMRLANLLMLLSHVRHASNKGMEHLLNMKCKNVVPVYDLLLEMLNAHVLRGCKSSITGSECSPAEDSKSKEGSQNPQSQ

Turning to `O=C1CCN(c2ccccc2)N1`, the outcome in [1], in [4] and in experiment [9] was inactive. Besides, the Potency result in experiment [2], in [3], in [5], in experiment [6], in experiment [7] and in [8] was “inactive” in each case. The Potency result in [10], in experiment [13], in [14] and in experiment [15] was “inactive” in each case. Besides, the Potency in [11] is 21.8 µM (active); in experiment [12], 30.7 µM (active).

With `COc1nc(C)nc(NC(=O)NS(=O)(=O)c2ccccc2OCCCl)n1`, the result in experiment [1], in experiment [4] and in experiment [16] was inactive. Further, the Potency result in [2], in [3], in experiment [5], in experiment [6], in experiment [7] and in experiment [8] was “inactive” throughout. Besides, the Potency entry in [10], in experiment [13] and in [15] was “inactive” each time.

Take `CCCOCCC`: the outcome in experiment [1], in experiment [16] and in [17] was inactive. Moreover, the Potency entry in experiment [2], in experiment [3], in [5], in experiment [6], in experiment [7] and in [8] was “inactive” each time. In addition, the Potency entry in [10], in experiment [11], in [13], in [14] and in experiment [15] was “inactive” in each case.

`Clc1cccc(-c2cc(Cl)cc(Cl)c2)c1`: the outcome in experiment [1], in [4], in [16] and in experiment [17] was inactive. For the same compound, the Potency entry in experiment [2], in experiment [3], in experiment [5], in [6], in experiment [7] and in [8] was “inactive” in each case. Further, the Potency result in [10], in experiment [13] and in [15] was “inactive” throughout. Moreover, in experiment [14], the Potency was 52.5 µM (active).

With `CCCCCCCCCC/C=C/C#N`, the result in experiment [1], in [4], in experiment [16] and in experiment [17] was inactive. Further, the Potency entry in [2], in [3], in experiment [5], in experiment [6], in experiment [7] and in experiment [10] was “inactive” throughout. For the same compound, the Potency result in [11], in experiment [13], in [14] and in experiment [15] was “inactive” each time.

`CCCCCCOc1ccc(N)cc1`: the result in experiment [1] and in [4] was inactive. Also, the Potency entry in experiment [2], in [5], in experiment [6], in [7], in experiment [10] and in experiment [15] was “inactive” throughout. In addition, the Potency in experiment [11] was 17.2 µM (active).

For the compound `COC(=O)c1ccc2cc(C(=O)OC)ccc2c1`, the viability change, negative = cytotoxic in [1] is 1.72% [at 19 µM]; in experiment [5], 0.624% [at 19 µM]; in experiment [6] it was -4.66% [at 19 µM]. Also, the activity change, negative = inhibition in [2] was -28.1% [at 19 µM]; in experiment [3] it was -8.76% [at 19 µM]; in experiment [14], -1.02% [at 19 µM]. Besides, the activity change, negative = cytotoxicity was -11% [at 19 µM] in [4]; 2.92% [at 19 µM] in [10]; 0.723% [at 19 µM] in experiment [11]; -4.09% [at 19 µM] in experiment [16]; -3.99% [at 19 µM] in [15]. The activity change in [7] is 6.39% [at 18.9 µM, active compounds read high]. In [8], the Potency was 9.93 µM (active). In experiment [13], the activation is 0.0917% [at 19 µM]. Further, the cAMP activity change in experiment [17] was 3.63% [at 18.9 µM].

(Values after PubChem BioAssay (Tox21).)
